Data: PubChem BioAssay (NCI)
Compounds without any hit were thinned out: in the full panel of roughly 83,000, 20% have a hit.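 The test compound was applied at a single concentration to cells in 96-well plates for 48 hours, and percent growth was recorded.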 A number with no mark means an inactive call. Calls of active or inactive are those of the source. Rule for the calls: active = growth percent below 10; inactive = the rest.

Columns and labels:
Experiment in all cases: NCI-60 one-dose screen, 48 h (100 = growth as untreated, 0 = no growth, -100 = all killed)
Details in all cases: 10 µM unless noted
DU-145 prostate = test system: DU-145 prostate
K-562 leukemia = test system: K-562 leukemia
MALME-3M melanoma = test system: MALME-3M melanoma
MDA-MB-231 breast = test system: MDA-MB-231 breast
RXF 393 renal = test system: RXF 393 renal
SF-268 CNS = test system: SF-268 CNS
SF-295 CNS = test system: SF-295 CNS
SF-539 CNS = test system: SF-539 CNS
UACC-257 melanoma = test system: UACC-257 melanoma
M14 melanoma = test system: M14 melanoma
HCT-15 colon = test system: HCT-15 colon
HT29 colon = test system: HT29 colon
SNB-75 CNS = test system: SNB-75 CNS
SNB-19 CNS = test system: SNB-19 CNS
U251 CNS = test system: U251 CNS
PC-3 prostate = test system: PC-3 prostate
SK-MEL-5 melanoma = test system: SK-MEL-5 melanoma
UACC-62 melanoma = test system: UACC-62 melanoma
LOX IMVI melanoma = test system: LOX IMVI melanoma
SK-MEL-28 melanoma = test system: SK-MEL-28 melanoma

| SMILES | growth (DU-145 prostate) | growth (K-562 leukemia) | growth (MALME-3M melanoma) | growth (MDA-MB-231 breast) | growth (RXF 393 renal) | growth (SF-268 CNS) | growth (SF-295 CNS) | growth (SF-539 CNS) | growth (UACC-257 melanoma) | growth (M14 melanoma) | growth (HCT-15 colon) | growth (HT29 colon) | growth (SNB-75 CNS) | growth (SNB-19 CNS) | growth (U251 CNS) | growth (PC-3 prostate) | growth (SK-MEL-5 melanoma) | growth (UACC-62 melanoma) | growth (LOX IMVI melanoma) | growth (SK-MEL-28 melanoma) |
| --- | --- | --- | --- | --- | --- | --- | --- | --- | --- | --- | --- | --- | --- | --- | --- | --- | --- | --- | --- | --- |
| COc1cc(/C=C/c2cc(/C=C/c3ccc(O)c(OC)c3)n(C(=O)Nc3ccc(C)cc3C)n2)ccc1O | -26.6% (active) | -7.18% (active) | -21.7% (active) | 10.2% | -67.3% (active) | 3.8% (active) | -51% (active) | -19.6% (active) | -21.4% (active) | -38.1% (active) | 3.84% (active) | -38.5% (active) | -30.5% (active) | 2.45% (active) | -12.3% (active) | -10.8% (active) | -83.4% (active) | -48.5% (active) | -29.8% (active) | – |
| c1ccc(-c2cn3nc(-c4c[nH]c5ccccc45)sc3n2)cc1 | 98% | 42.4% | 62.6% | 76.5% | 97.4% | 94.4% | 83.7% | 85.5% | 83.2% | 71.1% | 56.2% | 86% | 54.1% | 87.6% | 92.4% | 76.8% | 74.2% | 71% | 86% | – |
| C#CC#CC#CC#CC#CC#CC#CC#CC[C@@H]1OC[C@H](COC(=O)O[C@@H](C(=O)O[C@H]2C[C@@]3(O)[C@@H](OC(=O)c4ccccc4)[C@@H]4[C@]5(OC(C)=O)CO[C@@H]5C[C@H](O)[C@@]4(C)C(=O)[C@H](OC(C)=O)C(=C2C)C3(C)C)[C@@H](NC(=O)c2ccccc2)c2ccccc2)O1 | 24.4% | 15.8% | 43.7% | 45.3% | 22.7% | 51.7% | 25.3% | 30.2% | 55.7% | 18.6% | 98.8% | 4.07% (active) | 34.9% | 38.1% | 28.5% | 26.1% | 48.7% | 35% | 34.3% | 52.2% |
| Cc1ccc(Nc2cc(N)nc(N)n2)cc1 | 107% | 87.9% | 102% | 108% | 114% | 93.4% | 103% | 112% | 110% | 104% | 104% | 103% | 84.2% | 110% | 109% | 98% | 98.2% | 97.2% | 97.9% | – |
| C=CC(=O)NCc1cccc(Nc2ncc(Br)c(NCCCNC(=O)C3CCC3)n2)c1 | 9.47% (active) | 9.33% (active) | -23.2% (active) | -26% (active) | -74.6% (active) | -29.4% (active) | 2.75% (active) | -68% (active) | 0.107% (active) | -31% (active) | 0.948% (active) | -18.2% (active) | -70.4% (active) | 3.56% (active) | -2.33% (active) | 7.62% (active) | -39.8% (active) | -41.6% (active) | -41.1% (active) | -15.7% (active) |
| COc1cc(NC(=O)c2cncnc2Nc2ccc3c(ccn3Cc3cccc(F)c3)c2)cc(OC)c1 | 79.9% | 15.4% | 71.6% | 57.4% | 62.5% | 68.9% | 50.4% | 44.4% | 72.7% | 47.2% | 33.7% | 20% | 8.48% (active) | 74.7% | 41.1% | 43.5% | 59.7% | 55% | 40.3% | – |
| Nc1c(C(=O)c2ccc(Cl)cc2)sc(Nc2ccccc2)c1-c1nc2ccccc2s1 | 25.5% | 55.2% | 20.7% | 18.8% | 72.8% | 45.5% | -24.4% (active) | 43.2% | 58.8% | 30.6% | 39.7% | 17.9% | 18.1% | 62.1% | 4.94% (active) | 10.3% | 55.1% | 7.88% (active) | 17.8% | 42.6% |
| Cc1ccc(C2=Nc3c(N)nc(N)nc3NC(c3cccc(Nc4ccnc5cc(C(F)(F)F)ccc45)c3)C2)cc1 (configuration not stated) | 46.6% | 8.46% (active) | 39.1% | 34.8% | 23.6% | 29.7% | 15.8% | 40.3% | 62.3% | 11.1% | 15.2% | 1.9% (active) | 7.55% (active) | 34.4% | 12.8% | 16.5% | 17.6% | 40.8% | -2.42% (active) | – |
| CCN(CC)CCCNC(=O)c1c2c(n3ccccc13)C(=O)c1ncccc1C2=O | -94.9% (active) | -33.7% (active) | -93% (active) | -0.531% (active) | -35.9% (active) | -3.91% (active) | -22.1% (active) | -63% (active) | -90.1% (active) | -84.1% (active) | -73.6% (active) | -28.5% (active) | -87.2% (active) | -71.3% (active) | -83.8% (active) | -19.8% (active) | -99.2% (active) | -53.8% (active) | -71.2% (active) | – |
| CCN(CC)CCCNc1cc(OC)cc2cccnc12 | 105% | 81.4% | 133% | 89.5% | 96.5% | 96.5% | 105% | 101% | 107% | 127% | 99.7% | 91.6% | 111% | 109% | 94.8% | 93.8% | 95.3% | 110% | 97.2% | – |
| CNC(=O)c1cc(Oc2ccc3nc(NC(=O)NC(C)C)sc3c2)ccn1 | 98.8% | 7.14% (active) | 86.2% | 79.5% | 95.4% | 89.8% | 77.5% | 76.9% | 73.7% | 50.5% | 55.9% | 33.3% | 93.9% | 82.3% | 51.6% | 70.1% | 65.3% | 68.6% | 68.8% | – |
| CCOC(=O)c1ccc2c(c1)[n+](=O)c(C(C)=O)c(C(F)(F)F)n2[O-] | -88.5% (active) | -76.7% (active) | -40% (active) | 22.2% | 31.6% | -51.8% (active) | 23% | 29.7% | -37.1% (active) | 8.64% (active) | -36% (active) | -0.876% (active) | 25.6% | 17.4% | 6.13% (active) | -45.7% (active) | -94.3% (active) | 2.99% (active) | -59.7% (active) | – |
| C#Cc1c(I)n(C2OC(CO[Si](C)(C)C(C)(C)C)C3OC(C)(C)OC32)c(=O)[nH]c1=O (configuration not stated) | 25.1% | -35.5% (active) | 66.4% | 16.1% | -72.3% (active) | 100% | 120% | 92.4% | 64.1% | 76.4% | -9.25% (active) | 38.6% | 86.8% | 94.2% | 3.76% (active) | -61.1% (active) | 96.6% | 82.1% | -80.6% (active) | – |
| Cc1c(N2CCCCC2)[nH]c2ccccc12 | 120% | 113% | 121% | 121% | 116% | 117% | 89% | 121% | 94% | 105% | 131% | 104% | 117% | 116% | 101% | 70.5% | 107% | 110% | 95.3% | – |
| O=c1c(Cc2ccc(F)cc2)cc(-c2ccccc2)nn1C/C(=N/O)c1ccccc1 | 79.6% | 29.2% | 35.8% | 43.1% | 28.5% | 52.6% | 31.9% | 81.9% | 53.8% | 37.5% | 44.5% | 20.3% | 57.8% | 58.3% | 34.5% | 25.9% | 36.6% | 33.6% | 53.1% | – |
| Clc1ccc(C2=Nn3c(nnc3-c3cc(Cl)cc(Cl)c3Cl)SC2)cc1 | -16.6% (active) | 12.4% | 44.4% | 65.3% | 66.2% | 35% | 14.8% | 72.9% | 71.5% | 11.7% | 32.3% | 6.41% (active) | 31.7% | 32.8% | 20.9% | 20.2% | 0.698% (active) | 31.9% | 39.8% | – |
